# Test results taken from PubChem BioAssay AID504833 (Johns Hopkins Ion Channel Center, 2011).
# In all, about 2,500 compounds went through this assay and about 2,200 (88%) were called active.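 The calls were made as follows: active = primary screen active, with duplicate mean activation above negative control mean plus 3 SD (cut at about 11% in these data); inactive = the rest.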 The set was probably picked from earlier hits. Only a sample is shown.
# Target: High affinity choline transporter 1 (Homo sapiens) (UniProt Q9GZV3)
# Experiment: human choline transporter potentiators – cell-based, membrane potential dye, duplicate, confirmation (AID 504833)
# Conditions: CHT-expressing cells, membrane potential dye fluorescence (FDSS); at 10 µM; active compounds read high; % of choline EC20–EC90 response window; HEK293 expressing CHT LV-AA mutant; choline added at its EC20
# Sequence of High affinity choline transporter 1 (Homo sapiens) (Q9GZV3 whole entry, looked up): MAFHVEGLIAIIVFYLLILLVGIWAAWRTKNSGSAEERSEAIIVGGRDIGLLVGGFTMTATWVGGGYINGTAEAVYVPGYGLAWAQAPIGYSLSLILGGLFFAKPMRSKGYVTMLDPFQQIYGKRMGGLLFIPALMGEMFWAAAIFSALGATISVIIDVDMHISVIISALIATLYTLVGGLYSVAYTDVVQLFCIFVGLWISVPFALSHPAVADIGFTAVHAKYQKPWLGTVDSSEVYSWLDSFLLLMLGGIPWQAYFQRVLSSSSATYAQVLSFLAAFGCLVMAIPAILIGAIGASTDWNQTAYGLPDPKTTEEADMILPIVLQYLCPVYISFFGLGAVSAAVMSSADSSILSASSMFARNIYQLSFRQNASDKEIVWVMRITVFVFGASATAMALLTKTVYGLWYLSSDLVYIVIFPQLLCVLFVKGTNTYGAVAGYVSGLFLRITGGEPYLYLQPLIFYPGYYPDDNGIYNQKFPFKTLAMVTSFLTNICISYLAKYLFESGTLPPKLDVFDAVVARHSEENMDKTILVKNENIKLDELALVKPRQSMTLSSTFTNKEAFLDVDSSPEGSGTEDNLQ
row,SMILES,activation
1,CCCCCn1c(=O)c(C(=O)Nc2c(C)n(C)n(-c3ccccc3)c2=O)c(O)c2ccccc21,6.79% (inactive)
2,CCOc1ccc(-c2cc(C)[n+](CCN(CC)CC)c(-c3ccc(OCC)cc3)c2)cc1,34.4% (active)
3,CN1CCN(c2cc(N3CCNCC3)ccc2[N+](=O)[O-])CC1,80.3% (active)
4,CC[N+](CC)(CC)CCCCCCCCCC[N+](CC)(CC)CC,41% (active)
5,Cc1nc2ccc(N3CCN(C)CC3)cc2nc1C,20.3% (active)
6,CCN1CCN(c2ccc([N+](=O)[O-])cc2C#N)CC1,43.4% (active)
